Data reported in PubChem BioAssay (NCATS).
Records with an inconclusive call do not appear. Entries that show only a call come without a potency. Activity calls are given as the source filed them. The call rests on the fitted dose curve; in most records, active means well fitted inhibition curve with a large enough effect; inconclusive means small, poorly fitted or top-dose-only effect; inactive means flat fitted curve, though single readings scatter.

Experiments:
Test in all cases: qHTS profiling for inhibitors of Plasmodium falciparum proliferation (AID 504749); further: nearly all actives have a fitted effect of over 60% in size
Details in all cases: P. falciparum in erythrocytes, SYBR Green DNA, 72 h; series mostly up to 28.7 µM
C2A = system: C2A
How it was run: (§1)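 P. falciparum-infected erythrocytes (0.3% parasitemia, 2.5% hematocrit) incubated with compound 72 h at 37 C, 5% CO2. Parasite DNA detected by SYBR Green after lysis, overnight at room temperature; normalised to 0.29 uM artemisinin and DMSO.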

CP185 = system: CP185
How it was run: as §1

CP194 = system: CP194
How it was run: as §1

CP201 = system: CP201
How it was run: as §1

CP237 = system: CP237
How it was run: as §1

CP238 = system: CP238
How it was run: as §1

CP247 = system: CP247
How it was run: as §1

CP250 = system: CP250
How it was run: as §1

CP256 = system: CP256
How it was run: as §1

CP262 = system: CP262
How it was run: as §1

CP266 = system: CP266
How it was run: as §1

CP268 = system: CP268
How it was run: as §1

CP269 = system: CP269
How it was run: as §1

CP305 = system: CP305
How it was run: as §1

CP325 = system: CP325
How it was run: as §1

CP329 = system: CP329
How it was run: as §1

P94_40 = system: P94_40
How it was run: as §1

PAD = system: PAD
How it was run: as §1

SC27B = system: SC27B
How it was run: as §1

TAB109 = system: TAB109
How it was run: as §1
Potency means the concentration at half of the fitted maximal effect.

Q: Which results are given for `CC(C)(C)NC[C@@H](O)c1ccc(O)c(CO)n1`?
A: Potency (C2A): inactive; Potency (CP185): inactive; Potency (CP194): inactive; Potency (CP201): inactive; Potency (CP237): inactive; Potency (CP238): inactive; Potency (CP247): inactive; Potency (CP250): inactive; Potency (CP256): inactive; Potency (CP262): inactive; Potency (CP266): inactive; Potency (CP268): inactive; Potency (CP269): inactive; Potency (CP305): inactive; Potency (CP325): inactive; Potency (CP329): inactive; Potency (P94_40): inactive; Potency (PAD): inactive; Potency (SC27B): inactive; Potency (TAB109): inactive

Q: What does the source list for `C[C@]12CC[C@H]3c4ccc(O)cc4CC[C@@H]3[C@H]1CC[C@@H]2OC(=O)CCC1CCCC1`?
A: Potency (C2A): inactive; Potency (CP185): inactive; Potency (CP194): inactive; Potency (CP201): inactive; Potency (CP237): 8.91 µM (active); Potency (CP238): inactive; Potency (CP247): inactive; Potency (CP250): inactive; Potency (CP256): inactive; Potency (CP262): inactive; Potency (CP266): inactive; Potency (CP268): inactive; Potency (CP269): inactive; Potency (CP305): inactive; Potency (CP325): inactive; Potency (CP329): inactive; Potency (P94_40): inactive; Potency (PAD): 10 µM (active); Potency (SC27B): inactive; Potency (TAB109): inactive

Q: What does the source list for `O=C(O)[C@@H](S)[C@H](S)C(=O)O`?
A: Potency (C2A): 7.08 µM (active); Potency (CP185): 11.2 µM (active); Potency (CP194): 15.1 µM (active); Potency (CP201): 12 µM (active); Potency (CP237): 7.08 µM (active); Potency (CP238): 12.6 µM (active); Potency (CP247): 7.94 µM (active); Potency (CP250): 7.08 µM (active); Potency (CP256): 7.94 µM (active); Potency (CP262): 6.75 µM (active); Potency (CP266): 9.53 µM (active); Potency (CP268): 13.5 µM (active); Potency (CP269): 6.75 µM (active); Potency (CP305): 7.57 µM (active); Potency (CP325): 9.53 µM (active); Potency (CP329): 10.7 µM (active); Potency (P94_40): 4.47 µM (active); Potency (PAD): 8.91 µM (active); Potency (SC27B): 11.2 µM (active); Potency (TAB109): 5.62 µM (active)

Q: Which Potency (C2A) does the source give for `NS(=O)(=O)c1cc2c(cc1Cl)N[C@H](Cc1ccccc1)NS2(=O)=O` here?
A: inactive

Q: What about the Potency (CP185) of the same compound?
A: inactive

Q: What about the Potency (CP194) of the same compound?
A: inactive

Q: And the Potency (CP201)?
A: inactive

Q: And the Potency (CP237)?
A: inactive

Q: And the Potency (CP238)?
A: inactive

Q: And the Potency (CP247)?
A: inactive

Q: What about the Potency (CP250) of the same compound?
A: inactive

Q: And the Potency (CP256)?
A: inactive

Q: What about the Potency (CP262) of the same compound?
A: inactive

Q: And the Potency (CP266)?
A: inactive

Q: What about the Potency (CP268) of the same compound?
A: inactive

Q: And the Potency (CP269)?
A: inactive

Q: And the Potency (CP305)?
A: inactive

Q: What about the Potency (CP325) of the same compound?
A: inactive

Q: And the Potency (CP329)?
A: inactive

Q: And the Potency (P94_40)?
A: inactive

Q: And the Potency (PAD)?
A: inactive

Q: What about the Potency (SC27B) of the same compound?
A: inactive

Q: And the Potency (TAB109)?
A: inactive

Q: What does the source list for `CN(C)[C@H]1C(=O)C(C(=O)NCN2CCCC2)=C(O)[C@]2(O)C(=O)C3=C(O)c4c(O)cccc4[C@](C)(O)[C@H]3C[C@H]12`?
A: Potency (C2A): inactive; Potency (CP185): inactive; Potency (CP194): inactive; Potency (CP201): inactive; Potency (CP237): inactive; Potency (CP238): inactive; Potency (CP247): inactive; Potency (CP250): inactive; Potency (CP256): inactive; Potency (CP262): inactive; Potency (CP266): inactive; Potency (CP268): inactive; Potency (CP269): inactive; Potency (CP305): inactive; Potency (CP325): inactive; Potency (CP329): inactive; Potency (P94_40): inactive; Potency (PAD): inactive; Potency (SC27B): inactive; Potency (TAB109): inactive

Q: `Cc1cn([C@H]2C[C@H](N=[N+]=[N-])[C@H](CO)O2)c(=O)[nH]c1=O` was tested. Which Potency (C2A) did it give?
A: inactive

Q: And the Potency (CP185)?
A: inactive

Q: And the Potency (CP194)?
A: inactive

Q: And the Potency (CP201)?
A: inactive

Q: And the Potency (CP237)?
A: inactive

Q: And the Potency (CP238)?
A: inactive

Q: What about the Potency (CP247) of the same compound?
A: inactive

Q: And the Potency (CP250)?
A: inactive

Q: What about the Potency (CP256) of the same compound?
A: inactive

Q: What about the Potency (CP262) of the same compound?
A: inactive

Q: And the Potency (CP266)?
A: inactive

Q: And the Potency (CP268)?
A: inactive

Q: What about the Potency (CP269) of the same compound?
A: inactive

Q: And the Potency (CP305)?
A: inactive

Q: And the Potency (CP325)?
A: inactive

Q: What about the Potency (CP329) of the same compound?
A: inactive

Q: And the Potency (P94_40)?
A: inactive

Q: And the Potency (PAD)?
A: inactive

Q: And the Potency (SC27B)?
A: inactive

Q: What about the Potency (TAB109) of the same compound?
A: inactive
